Source: PubChem
Rv3671c protease = inhibitors of M. tuberculosis serine protease Rv3671c. inhibition, % at 5.96 µM. 320,000 compounds, 0.048% hits. AID 2606; in the data active means inhibition above about 38%;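 further: extracellular domain of Rv3671c used as enzyme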
Mtb FBA inh = inhibitors of M. tuberculosis fructose-bisphosphate aldolase | purified M. tuberculosis FBA, fluorescence read-out | 360,000 compounds, 2.3% hits | AID 588726 | inhibition, % at 1 µM
GDH-TPI counter-1 = counter-screen for M. tuberculosis FBA inhibitors: GDH-TPI coupled enzymes; GDH-TPI coupled enzyme counterscreen, NADH absorbance; inhibition, % at 4.8 µM; 360,000 compounds, 1.2% hits; in the data active means inhibition above about 30%
RecA intein inh = blocks M. tuberculosis RecA intein splicing | cell-free RecA intein splicing, fluorescence | inhibition, % (no concentration beside the values) | 290,000 compounds, 0.75% hits | P9WHJ3; in the data active means inhibition above about 30%
Target sequence (P9WHJ3 whole entry, looked up): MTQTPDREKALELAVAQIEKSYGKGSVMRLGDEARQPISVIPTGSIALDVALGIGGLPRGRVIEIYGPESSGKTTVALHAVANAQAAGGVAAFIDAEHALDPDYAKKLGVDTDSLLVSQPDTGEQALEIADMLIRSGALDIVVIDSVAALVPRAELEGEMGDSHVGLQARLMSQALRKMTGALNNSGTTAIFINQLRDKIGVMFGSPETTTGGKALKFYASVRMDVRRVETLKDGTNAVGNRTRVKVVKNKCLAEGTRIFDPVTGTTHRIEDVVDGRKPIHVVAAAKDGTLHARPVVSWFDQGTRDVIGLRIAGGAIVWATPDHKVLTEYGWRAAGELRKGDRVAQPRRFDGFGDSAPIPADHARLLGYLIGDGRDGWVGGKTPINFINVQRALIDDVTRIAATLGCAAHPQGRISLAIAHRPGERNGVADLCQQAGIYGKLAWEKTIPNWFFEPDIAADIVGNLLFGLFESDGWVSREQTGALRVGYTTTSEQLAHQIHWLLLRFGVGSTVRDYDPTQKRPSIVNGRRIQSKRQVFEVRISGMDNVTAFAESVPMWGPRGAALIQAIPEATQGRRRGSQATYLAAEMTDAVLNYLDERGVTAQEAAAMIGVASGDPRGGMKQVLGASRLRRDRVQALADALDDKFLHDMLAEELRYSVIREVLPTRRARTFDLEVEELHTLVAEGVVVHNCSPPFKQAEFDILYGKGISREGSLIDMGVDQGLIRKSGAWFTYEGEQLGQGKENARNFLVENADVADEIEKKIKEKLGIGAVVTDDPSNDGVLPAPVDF
UGM FP inh = Mtb UDP-galactopyranose mutase inhibition; P9WIQ1; purified UGM, fluorescence polarization probe displacement; inhibition, % at 10 µM; 320,000 compounds, 0.06% hits; AID 504406; in the data active means inhibition above about 10%, passing the limit was not always enough
Mtb bLac sens = beta-lactam sensitization of Mtb H37Rv; inhibition, % at 25 µM; M. tuberculosis H37Rv growth with meropenem, percent inhibition; 330,000 compounds, 0.27% hits; AID 434955; call rule not given here;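 further: growth measured after seven days incubation then overnight dye step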
Mtb FBA confirm = Mtb FBA inhibition, confirmed. purified M. tuberculosis FBA, fluorescence read-out. inhibition, % at 1 µM. shares compounds with Mtb FBA inh. 5,600 compounds, 78% hits. AID 651616
GDH-TPI counter-2 = counter-screen for M. tuberculosis FBA inhibitors: GDH-TPI coupled enzyme inhibition; GDH-TPI coupled enzyme counterscreen, fluorescence; 5,600 compounds, 81% hits; shares compounds with Mtb FBA inh; AID 652141; inhibition, % at 1 µM; in the data active means inhibition above about 10%
GDH-TPI DR = inhibits GDH-TPI coupling enzymes in dose response; IC50, µM; shares compounds with Mtb FBA inh; GDH-TPI coupled enzyme assay, fluorescence, artifact counterscreen; 170 compounds, 79% hits; AID 652145; call rule not given here
Hits are given with their value; . = inactive; / = not tested or not shown; + = active, no number. In the library only some 4% were active in any assay of this set; here they are far more common. Unless noted, no stated cut-off is given here; in the data, active means inhibition above about 27%; inactive means the rest.

SMILES	Rv3671c protease	Mtb FBA inh	GDH-TPI counter-1	RecA intein inh	UGM FP inh	Mtb bLac sens	Mtb FBA confirm	GDH-TPI counter-2	others
CCOC(=O)c1cc2c3ccccc3n(CC)c2nc1N	.	37	.	.	.	.	+	+
Cc1ccc(/C=C2\OC(=O)c3ccccc32)cc1	.	45.2	.	.	.	.	.	.
COc1cc(-c2c(C#N)c(N)nc3c2CCCC3)ccc1O	.	.	.	.	.	.	/	/
COc1ccc(CC(=O)NCC(=O)N=Nc2c(O)[nH]c3ccccc23)cc1	.	.	.	.	.	.	/	/
CCc1cc2c(=O)c(-c3ccc4c(c3)OCCO4)coc2c(CN2CCCCC2C)c1O (configuration not stated)	.	45.1	.	.	.	.	70.4	70.5
CCc1cc(=O)oc2cc(C)cc(OC(C)C(=O)NCC(O)c3ccccc3)c12 (configuration not stated)	.	59	.	.	.	.	+	+
O=C(c1ccoc1)N1CCN(c2cc(-c3ccccc3)nc3cc(-c4ccccc4)nn23)CC1	/	39	.	/	/	/	64	60
COc1cccc(-c2cc3nc(-c4ccccc4)cc(N4CCC5(CC4)OCCO5)n3n2)c1	.	65	.	.	.	.	.	.
CCSc1ccc([C@@H]2[C@@H]3C(=O)N(CC)C(=O)[C@@H]3[C@]3(C(=O)OC)CCCN23)cc1	.	.	.	.	.	.	/	/
COc1ccc2c(c1)c(C)cc[n+]2Cc1ccccc1	/	41	.	.	.	.	59	57
COc1ccc(-c2cn3cccnc3n2)cc1NC(=O)c1cccs1	.	.	.	.	.	.	/	/
NC(=O)c1ccccc1NCC(=O)c1ccc(Cl)cc1	.	43	.	.	.	.	159	124
N#C/C(C(=O)NCc1ccco1)=C1/SC=C(c2ccccc2)N1c1ccccc1	.	.	.	.	.	/	/	/
COc1ccc(-c2[nH]nc3c2C(c2ccc(OC(=O)N4CCOCC4)cc2)C(C#N)=C(N)O3)cc1 (configuration not stated)	.	/	/	/	.	.	/	/
CN(C)c1nc(-c2ccccc2)c2cnn(Cc3ccccc3)c2n1	.	43.6	.	.	.	.	121.1	111.9
CCC(Oc1ccc2c(c1)C(=O)CC(C)(C)O2)C(=O)NCCN1CCCCCC1 (configuration not stated)	.	59.3	.	.	.	.	.	.
Cc1c2ccccc2nc2ccccc12	.	63.9	.	.	.	.	199.4	123.3
O=c1oc2ccccc2c2c1ccc1ccccc12	/	29	.	/	/	/	51	43
CSc1cc(-c2ccccc2)n(C)c(=O)c1C#N	.	.	.	.	.	.	/	/
CC(C)C(CCN1C(=O)c2ccccc2C1=O)c1ccco1 (configuration not stated)	.	.	.	.	.	.	/	/
CCC(C)NC(=O)c1cc2c(=O)n3cccc(C)c3nc2s1 (configuration not stated)	.	104	.	.	.	.	171	147
CN1CCN(c2ccccc2NC(=O)c2cc3c(s2)-c2ccccc2OC3)CC1	.	.	.	.	.	.	/	/
COc1ccc(NC(=O)C2(C)Cc3c(-c4ccc5c(c4)OCO5)ccnc3O2)cn1 (configuration not stated)	/	42.2	.	/	/	/	168.6	123.8
CC(C)(C)Nc1nc(NN)nc(NC(C)(C)C)n1	.	.	.	.	.	.	/	/
COc1ccc(-c2cc(C(F)F)n3ncc(C(=O)N4CCN(C)CC4)c3n2)cc1	.	29.5	.	.	.	.	38.8	33.7
CC(=O)Nc1c(-c2ccccc2)nc2ncccn12	.	42.0	.	.	.	.	40.5	30.1
